Hit rate of the full screen: of about 4,900 compounds, about 2,000 (41%) were called active.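 Rule for the calls: active = thallium signal drop beyond 5 SD of the untreated control mean, on both duplicate plates; inactive = the rest.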 The set was probably picked from earlier hits. These entries were drawn from the full list.

The assay can be described thus: thallium flux in non-induced HEK293 cells, confirmation, counter-screen for KCNK9 inhibitor project, cell-based, second counter screen, non-induced KCNK9-HEK293 (AID 492997).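 For inhibition: plate controls were buffer only IC0 wells for no effect and SID17386958 at its maximal inhibitory level for full effect.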 The note with it: non-induced KCNK9-HEK293, FluxOR thallium flux, at 10 µM; active compounds read high. (In general: The purpose of a counterscreen is to sort out artefacts and off-target activity.)
As for `CCCCCCN=C(CC)c1c(O)n(CCCC)c(=O)[nH]c1=O`, the inhibition was 32% (active). Under `CCOC(=O)C1SC2(C(F)(F)C(F)F)CC1(O)c1c(c(OC)c3occc3c1OC)O2` (stereo unspecified) stands “inactive”; under `CCCCCCCCCCCCn1ccc(=N)cc1`, 29.5% (active). For `CC(C)(C)c1ccc(OC(=O)N2CCCCC2)cc1`, the inhibition entry was “inactive”. Next, `CC(C)n1c(=O)c(C=Nc2ccc(Br)cc2)c(O)n(Cc2ccco2)c1=O`: “inactive”; `CC(C)(C)c1ccc(CN2C(=O)CN=C(c3ccccc3)c3ccccc32)cc1`: 50% (active).

What is called inhibition is how much of the control response was suppressed.

The values above are taken from PubChem BioAssay AID492997 (Johns Hopkins Ion Channel Center, 2010).
